Consider six molecules from PMC12136788.

Whole data set: some 5,800 sequences, median “enrichment r” near 0.68, cut for the highest 2% near 11. Not all results are given here.

T1: UNK ZnF1-6 (called full-length) (human, UniProt Q9C0B0 30-357)
T1 sequence: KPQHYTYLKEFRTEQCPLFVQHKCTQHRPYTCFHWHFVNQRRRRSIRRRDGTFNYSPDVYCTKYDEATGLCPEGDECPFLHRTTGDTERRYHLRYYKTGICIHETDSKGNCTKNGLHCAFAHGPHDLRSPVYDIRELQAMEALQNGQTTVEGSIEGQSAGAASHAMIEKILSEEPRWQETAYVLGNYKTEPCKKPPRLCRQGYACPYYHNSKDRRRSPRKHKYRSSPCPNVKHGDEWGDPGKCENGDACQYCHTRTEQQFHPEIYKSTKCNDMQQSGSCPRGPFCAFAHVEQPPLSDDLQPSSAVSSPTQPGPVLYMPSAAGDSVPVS

B1: ENSG00000124766:be:win_3701|3pUTR|ENSG00000124766|bound_else_gene|NA|bound_elsewhere_windowed (ssRNA)
RNA: GGGAGUUCUACAGUCCGACGAUCUCAGGUUUAUAGCUGUUGUGUUUAAAAAUUGAAAAAAGUGGAAAACAUCUUUGUACAUUUAAGUCUGUAUUAUAAUAAGCAAAAAGAUUGUGUGUAUGUAUGUUUAAUAUAACAUGACAGCAACAGAGGAUUGAGCAUCA
B2: chr4:1716041:1716142:-|3pUTR|ENSG00000168936|msi1|total|mutant (ssRNA)
RNA: GGGAGUUCUACAGUCCGACGAUCAGGCUUCCCCGAGCGCUCAGCAGGUGAAGGCAGCAGGGGCCAUGGCCGGGAGCCAGGCCCCGCUUUGAACUGAGUUUCAAGGGCUGCCAAAGAGGGGCAGUGGGUUGGGGUUGUUUUUACCAACAGAGGAUUGAGCAUCA
B3: chr6:158785413:158785514:-|CDS|ENSG00000092820|msi1|FALSE|unique (ssRNA)
RNA: GGGAGUUCUACAGUCCGACGAUCGAGCUCAUCCAGGACAUCACCCAGAAACUUUUCUUCCUCCAAGUGAAGGAAGGAAUCCUUAGCGAUGAGAUCUACUGCCCCCCUGAGACUGCCGUGCUCUUGGGGUCCUACGCUGUGCAGCAACAGAGGAUUGAGCAUCA
B4: chr10:113876644:113876745:+|CDS|ENSG00000196865|msi1|total|mutant (ssRNA)
RNA: GGGAGUUCUACAGUCCGACGAUCGGUUAAUGAUGCAGAUGCCAGCCUUUGGCAAGAACCCGAAGUUUCCUGCUGGCCAACUCCCGUCAUACUUGGACCUCGUGGAAACAUGUUGUUUUCUUUGAUUGGAGAGGGACACAAAGACAACAGAGGAUUGAGCAUCA
B5: chr1:212686416:212686790:-|three_prime_utr|ENSG00000123685|control|control|control (ssRNA)
RNA: GGGAGUUCUACAGUCCGACGAUCUUGUGCAGAUCCAGCAUGGAGGCCACCCUCAGGAGUGACUUCUCAUCCACCCUGGCAGCUAGUAGGUUCUGCUGUUAUGCAGAGCCAUUUCCUCUAGAAUUUGGAUAAUAAAGAUGCUUACAACAGAGGAUUGAGCAUCA
B6: ENSG00000184117:stop:overlap|stop_codon|ENSG00000184117|stop_codon|NA|stop_codon (ssRNA)
RNA: GGGAGUUCUACAGUCCGACGAUCUGGGCAACUGGAACACGUGGUAUGGGGAGCAGGACCAGGCAGGUCAUUCCUGGUUUUGGUAGAUUUCUAUCCAUACAGUACUUUUGCCAUUUCCUUUGGGAAAAAGACCUUUAAACCAUACAACAGAGGAUUGAGCAUCA

The target in this test is T1, UNK ZnF1-6 (called full-length). Briefly: nsRBNS (natural sequence RNA bind-n-seq); RBNS binding buffer (assumed for nsRBNS): 25 mM Tris pH 7.5, 150 mM KCl, 3 mM MgCl2, 0.01% Triton X-100, 500 ug/ml BSA, 20 U/ml SUPERase-In, 4 C; UNK is unkempt and MSI1 is Musashi-1; names of the RNAs are library labels; protein concentration not given here; high values mean tight binding.
The molecule B1 returned a binding signal of 0.65 enrichment R.

In the case of B2, the binding signal amounted to 0.696 enrichment R.

Take B3: the binding signal came out at 0.521 enrichment R.

In turn, B4 gave a binding signal of 0.577 enrichment R.

Take B5: the binding signal came to 0.63 enrichment R. As to B6, the binding signal stood at 0.898 enrichment R.
